# Results reported in PMC7156710, “The Sox2 transcription factor binds RNA”.
# Assays:
# Assay in all cases: fluorescence anisotropy; 10 mM Tris-HEPES pH 7.5, 8% Ficoll, 0.05% NP-40, 135 mM KCl, 15 mM NaCl, 1 mM DTT, 0.1 mg/mL BSA; 2 nM DNA or 3 nM RNA; low values mean tight binding
# Settings in all cases: protein: recombinant; tags: N-terminal His6 and thrombin site, not removed; label: FAM; only (+) strand given; dsDNA, one strand shown
# [1] = molecular target: Sox2-HMG (His6 retained) E78A (Homo sapiens, UniProt P48431 38-121, E78A)
# In short: (§1)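 Polarization on a CLARIOstar was recorded for His6-tagged, Ni-NTA-purified Sox2-HMG domains bearing alanine substitutions introduced by site-directed mutagenesis, titrated for no less than 1 h in Tris-HEPES pH 7.5 binding buffer against 2 nM fluorescein-labeled DNA or 3 nM fluorescein-labeled RNA. Triplicate titrations were each read three times. Dissociation constants were derived in Kaleidagraph and expressed as a ratio of mutant to wild type.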
# [2] = molecular target: Sox2-HMG (His6 retained) S72A (Homo sapiens, UniProt P48431 38-121, S72A)
# In short: as §1
# [3] = molecular target: Sox2-HMG (His6 retained) E104A (Homo sapiens, UniProt P48431 38-121, E104A)
# In short: as §1
# [4] = molecular target: Sox2-HMG (His6 retained) K58A (Homo sapiens, UniProt P48431 38-121, K58A)
# In short: as §1
# [5] = molecular target: Sox2-HMG (His6 retained) H67A (Homo sapiens, UniProt P48431 38-121, H67A)
# In short: as §1
# [6] = molecular target: Sox2-HMG (His6 retained) K42A (Homo sapiens, UniProt P48431 38-121, K42A)
# In short: as §1
# [7] = molecular target: Sox2-HMG (His6 retained) M45A (Homo sapiens, UniProt P48431 38-121, M45A)
# In short: as §1
# [8] = molecular target: Sox2-HMG (His6 retained) N63A (Homo sapiens, UniProt P48431 38-121, N63A)
# In short: as §1
# [9] = molecular target: Sox2-HMG (His6 retained) K115A (Homo sapiens, UniProt P48431 38-121, K115A)
# In short: as §1
# [10] = molecular target: Sox2-HMG (His6 retained) E70A (Homo sapiens, UniProt P48431 38-121, E70A)
# In short: as §1
# [11] = molecular target: Sox2-HMG (His6 retained) K87A (Homo sapiens, UniProt P48431 38-121, K87A)
# In short: as §1
# [12] = molecular target: Sox2-HMG (His6 retained) W79A (Homo sapiens, UniProt P48431 38-121, W79A)
# In short: as §1
# [13] = molecular target: Sox2-HMG (His6 retained) E62A (Homo sapiens, UniProt P48431 38-121, E62A)
# In short: as §1
# [14] = molecular target: Sox2-HMG (His6 retained) R114A (Homo sapiens, UniProt P48431 38-121, R114A)
# In short: as §1
# [15] = molecular target: Sox2-HMG (His6 retained) S69A (Homo sapiens, UniProt P48431 38-121, S69A)
# In short: as §1
# [16] = molecular target: Sox2-HMG (His6 retained) R96A (Homo sapiens, UniProt P48431 38-121, R96A)
# In short: as §1
# [17] = molecular target: Sox2-HMG (His6 retained) R40A (Homo sapiens, UniProt P48431 38-121, R40A)
# In short: as §1
# [18] = molecular target: Sox2-HMG (His6 retained) W51A (Homo sapiens, UniProt P48431 38-121, W51A)
# In short: as §1
# [19] = molecular target: Sox2-HMG (His6 retained) S83A (Homo sapiens, UniProt P48431 38-121, S83A)
# In short: as §1
# [20] = molecular target: Sox2-HMG (His6 retained) R111A (Homo sapiens, UniProt P48431 38-121, R111A)
# In short: as §1
# [21] = molecular target: Sox2-HMG (His6 retained) E84A (Homo sapiens, UniProt P48431 38-121, E84A)
# In short: as §1
# [22] = molecular target: Sox2-HMG (His6 retained) K95A (Homo sapiens, UniProt P48431 38-121, K95A)
# In short: as §1
# [23] = molecular target: Sox2-HMG (His6 retained) F48A (Homo sapiens, UniProt P48431 38-121, F48A)
# In short: as §1
# [24] = molecular target: Sox2-HMG (His6 retained) R74A (Homo sapiens, UniProt P48431 38-121, R74A)
# In short: as §1
# [25] = molecular target: Sox2-HMG (His6 retained) Q61A (Homo sapiens, UniProt P48431 38-121, Q61A)
# In short: as §1
# [26] = molecular target: Sox2-HMG (His6 retained) R88A (Homo sapiens, UniProt P48431 38-121, R88A)
# In short: as §1
# [27] = molecular target: Sox2-HMG (His6 retained) K73A (Homo sapiens, UniProt P48431 38-121, K73A)
# In short: as §1
# [28] = molecular target: Sox2-HMG (His6 retained) E86A (Homo sapiens, UniProt P48431 38-121, E86A)
# In short: as §1
# [29] = molecular target: Sox2-HMG (His6 retained) R53A (Homo sapiens, UniProt P48431 38-121, R53A)
# In short: as §1
# [30] = molecular target: Sox2-HMG (His6 retained) R113A (Homo sapiens, UniProt P48431 38-121, R113A)
# In short: as §1
# [31] = molecular target: Sox2-HMG (His6 retained) T85A (Homo sapiens, UniProt P48431 38-121, T85A)
# In short: as §1
# [32] = molecular target: Sox2-HMG (His6 retained) M49A (Homo sapiens, UniProt P48431 38-121, M49A)
# In short: as §1
# [33] = molecular target: Sox2-HMG (His6 retained) R56A (Homo sapiens, UniProt P48431 38-121, R56A)
# In short: as §1
# [34] = molecular target: Sox2-HMG (His6 retained) K80A (Homo sapiens, UniProt P48431 38-121, K80A)
# In short: as §1
# [35] = molecular target: Sox2-HMG (His6 retained) Y110A (Homo sapiens, UniProt P48431 38-121, Y110A)
# In short: as §1
# [36] = molecular target: Sox2-HMG (His6 retained) K103A (Homo sapiens, UniProt P48431 38-121, K103A)
# In short: as §1
# [37] = molecular target: Sox2-HMG (His6 retained) K109A (Homo sapiens, UniProt P48431 38-121, K109A)
# In short: as §1
# [38] = molecular target: Sox2-HMG (His6 retained) R43A (Homo sapiens, UniProt P48431 38-121, R43A)
# In short: as §1
# [39] = molecular target: Sox2-HMG (His6 retained) R57A (Homo sapiens, UniProt P48431 38-121, R57A)
# In short: as §1
# [40] = molecular target: Sox2-HMG (His6 retained) R98A (Homo sapiens, UniProt P48431 38-121, R98A)
# In short: as §1
# [41] = molecular target: Sox2-HMG (His6 retained) N68A (Homo sapiens, UniProt P48431 38-121, N68A)
# In short: as §1
# [42] = molecular target: Sox2-HMG (His6 retained) P112A (Homo sapiens, UniProt P48431 38-121, P112A)
# In short: as §1
# [43] = molecular target: Sox2-HMG (His6 retained) N46A (Homo sapiens, UniProt P48431 38-121, N46A)
# In short: as §1
# [44] = molecular target: Sox2-HMG (His6 retained) K65A (Homo sapiens, UniProt P48431 38-121, K65A)
# In short: as §1
# [45] = molecular target: Sox2-HMG (His6 retained) H101A (Homo sapiens, UniProt P48431 38-121, H101A)
# In short: as §1
# [46] = molecular target: Sox2-HMG (His6 retained) P64A (Homo sapiens, UniProt P48431 38-121, P64A)
# In short: as §1
# [47] = molecular target: Sox2-HMG (His6 retained) M66A (Homo sapiens, UniProt P48431 38-121, M66A)
# In short: as §1
# [48] = molecular target: Sox2-HMG (His6 retained) H105A (Homo sapiens, UniProt P48431 38-121, H105A)
# In short: as §1
# Sox2-HMG (His6 retained) K87A, sequence (P48431 other isoform, or with tags, fused parts or gaps K87A | K87A K87A): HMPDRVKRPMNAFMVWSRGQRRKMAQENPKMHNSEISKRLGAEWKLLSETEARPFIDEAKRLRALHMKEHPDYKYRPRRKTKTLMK
# Sox2-HMG (His6 retained) E86A, sequence (P48431 other isoform, or with tags, fused parts or gaps E86A | E86A E86A): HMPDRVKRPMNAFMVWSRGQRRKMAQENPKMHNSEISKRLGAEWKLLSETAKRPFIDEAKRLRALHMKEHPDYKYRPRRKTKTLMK
# Sox2-HMG (His6 retained) W79A, sequence (P48431 other isoform, or with tags, fused parts or gaps W79A | W79A W79A): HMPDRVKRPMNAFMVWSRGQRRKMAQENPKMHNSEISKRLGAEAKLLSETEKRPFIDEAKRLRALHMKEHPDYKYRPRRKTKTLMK
# Sox2-HMG (His6 retained) E78A, sequence (P48431 other isoform, or with tags, fused parts or gaps E78A | E78A E78A): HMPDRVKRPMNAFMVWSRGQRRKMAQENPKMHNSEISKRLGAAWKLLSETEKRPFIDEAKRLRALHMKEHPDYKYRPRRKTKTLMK
# Sox2-HMG (His6 retained) E104A, sequence (P48431 other isoform, or with tags, fused parts or gaps E104A | E104A E104A): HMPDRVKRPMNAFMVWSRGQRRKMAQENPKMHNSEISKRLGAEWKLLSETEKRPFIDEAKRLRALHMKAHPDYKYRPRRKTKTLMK
# Sox2-HMG (His6 retained) H101A, sequence (P48431 other isoform, or with tags, fused parts or gaps H101A | H101A H101A): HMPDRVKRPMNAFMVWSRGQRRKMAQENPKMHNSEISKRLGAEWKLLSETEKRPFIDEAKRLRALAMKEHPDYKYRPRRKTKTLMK
# Sox2-HMG (His6 retained) F48A, sequence (P48431 other isoform, or with tags, fused parts or gaps F48A | F48A F48A): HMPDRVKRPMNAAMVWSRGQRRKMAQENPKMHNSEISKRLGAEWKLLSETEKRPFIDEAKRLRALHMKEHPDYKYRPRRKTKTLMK
# Sox2-HMG (His6 retained) W51A, sequence (P48431 other isoform, or with tags, fused parts or gaps W51A | W51A W51A): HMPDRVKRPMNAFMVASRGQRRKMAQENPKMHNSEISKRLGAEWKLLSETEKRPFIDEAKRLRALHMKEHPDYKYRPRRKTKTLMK
# Sox2-HMG (His6 retained) R56A, sequence (P48431 other isoform, or with tags, fused parts or gaps R56A | R56A R56A): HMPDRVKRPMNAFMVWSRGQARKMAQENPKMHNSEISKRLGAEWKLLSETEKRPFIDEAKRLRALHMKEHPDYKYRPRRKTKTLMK
# Sox2-HMG (His6 retained) K103A, sequence (P48431 other isoform, or with tags, fused parts or gaps K103A | K103A K103A): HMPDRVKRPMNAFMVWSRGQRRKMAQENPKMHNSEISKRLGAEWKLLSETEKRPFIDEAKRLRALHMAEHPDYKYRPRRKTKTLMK
# Sox2-HMG (His6 retained) H67A, sequence (P48431 other isoform, or with tags, fused parts or gaps H67A | H67A H67A): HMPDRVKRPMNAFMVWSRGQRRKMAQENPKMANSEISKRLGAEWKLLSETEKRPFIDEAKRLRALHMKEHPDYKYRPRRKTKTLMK
# Sox2-HMG (His6 retained) P112A, sequence (P48431 other isoform, or with tags, fused parts or gaps P112A | P112A P112A): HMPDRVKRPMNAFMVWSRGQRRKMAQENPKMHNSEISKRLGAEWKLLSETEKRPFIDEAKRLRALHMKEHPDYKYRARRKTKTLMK
# Sox2-HMG (His6 retained) K42A, sequence (P48431 other isoform, or with tags, fused parts or gaps K42A | K42A K42A): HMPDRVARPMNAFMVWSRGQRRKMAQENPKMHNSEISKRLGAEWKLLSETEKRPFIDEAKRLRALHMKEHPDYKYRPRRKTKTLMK
# Sox2-HMG (His6 retained) R114A, sequence (P48431 other isoform, or with tags, fused parts or gaps R114A | R114A R114A): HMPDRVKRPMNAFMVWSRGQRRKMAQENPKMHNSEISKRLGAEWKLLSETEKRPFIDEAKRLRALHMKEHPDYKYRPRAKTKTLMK
# Sox2-HMG (His6 retained) E84A, sequence (P48431 other isoform, or with tags, fused parts or gaps E84A | E84A E84A): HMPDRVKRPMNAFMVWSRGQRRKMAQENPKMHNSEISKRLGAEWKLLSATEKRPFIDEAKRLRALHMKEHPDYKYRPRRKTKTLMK
# Sox2-HMG (His6 retained) K65A, sequence (P48431 other isoform, or with tags, fused parts or gaps K65A | K65A K65A): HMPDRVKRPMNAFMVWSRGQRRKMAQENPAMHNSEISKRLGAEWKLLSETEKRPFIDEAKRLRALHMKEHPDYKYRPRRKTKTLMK
# Sox2-HMG (His6 retained) S72A, sequence (P48431 other isoform, or with tags, fused parts or gaps S72A | S72A S72A): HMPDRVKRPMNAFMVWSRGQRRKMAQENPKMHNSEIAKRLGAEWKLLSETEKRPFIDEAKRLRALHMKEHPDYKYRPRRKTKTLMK
# Sox2-HMG (His6 retained) R40A, sequence (P48431 other isoform, or with tags, fused parts or gaps R40A | R40A R40A): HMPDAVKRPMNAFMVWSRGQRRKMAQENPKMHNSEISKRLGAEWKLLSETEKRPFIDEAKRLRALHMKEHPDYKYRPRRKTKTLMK
# Sox2-HMG (His6 retained) K73A, sequence (P48431 other isoform, or with tags, fused parts or gaps K73A | K73A K73A): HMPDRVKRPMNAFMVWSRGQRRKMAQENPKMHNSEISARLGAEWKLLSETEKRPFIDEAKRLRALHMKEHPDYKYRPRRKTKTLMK
# Sox2-HMG (His6 retained) K109A, sequence (P48431 other isoform, or with tags, fused parts or gaps K109A | K109A K109A): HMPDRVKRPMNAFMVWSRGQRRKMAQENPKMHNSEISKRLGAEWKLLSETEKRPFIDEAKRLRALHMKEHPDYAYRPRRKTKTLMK
# Sox2-HMG (His6 retained) E70A, sequence (P48431 other isoform, or with tags, fused parts or gaps E70A | E70A E70A): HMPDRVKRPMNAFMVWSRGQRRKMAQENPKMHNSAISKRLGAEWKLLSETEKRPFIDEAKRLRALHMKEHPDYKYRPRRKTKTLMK
# Sox2-HMG (His6 retained) S83A, sequence (P48431 other isoform, or with tags, fused parts or gaps S83A | S83A S83A): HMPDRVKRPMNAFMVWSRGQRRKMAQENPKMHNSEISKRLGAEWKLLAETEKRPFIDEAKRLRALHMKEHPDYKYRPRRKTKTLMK
# Sox2-HMG (His6 retained) H105A, sequence (P48431 other isoform, or with tags, fused parts or gaps H105A | H105A H105A): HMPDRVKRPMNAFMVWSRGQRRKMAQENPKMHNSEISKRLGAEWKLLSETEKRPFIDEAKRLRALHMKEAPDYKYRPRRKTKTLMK
# Sox2-HMG (His6 retained) R111A, sequence (P48431 other isoform, or with tags, fused parts or gaps R111A | R111A R111A): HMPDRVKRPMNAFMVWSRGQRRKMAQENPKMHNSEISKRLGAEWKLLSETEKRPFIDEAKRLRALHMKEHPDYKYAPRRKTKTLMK
# Sox2-HMG (His6 retained) M49A, sequence (P48431 other isoform, or with tags, fused parts or gaps M49A | M49A M49A): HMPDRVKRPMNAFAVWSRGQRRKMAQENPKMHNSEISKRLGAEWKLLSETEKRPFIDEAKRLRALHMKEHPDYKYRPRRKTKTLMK
# Sox2-HMG (His6 retained) K80A, sequence (P48431 other isoform, or with tags, fused parts or gaps K80A | K80A K80A): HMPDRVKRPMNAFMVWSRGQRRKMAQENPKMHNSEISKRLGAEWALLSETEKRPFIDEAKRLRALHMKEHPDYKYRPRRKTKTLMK
# Sox2-HMG (His6 retained) R53A, sequence (P48431 other isoform, or with tags, fused parts or gaps R53A | R53A R53A): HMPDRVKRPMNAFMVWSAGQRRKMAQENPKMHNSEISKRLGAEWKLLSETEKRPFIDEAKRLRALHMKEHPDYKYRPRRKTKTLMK
# Sox2-HMG (His6 retained) R74A, sequence (P48431 other isoform, or with tags, fused parts or gaps R74A | R74A R74A): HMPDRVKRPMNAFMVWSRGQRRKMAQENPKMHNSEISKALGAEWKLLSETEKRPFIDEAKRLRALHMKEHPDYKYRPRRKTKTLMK
# Sox2-HMG (His6 retained) R96A, sequence (P48431 other isoform, or with tags, fused parts or gaps R96A | R96A R96A): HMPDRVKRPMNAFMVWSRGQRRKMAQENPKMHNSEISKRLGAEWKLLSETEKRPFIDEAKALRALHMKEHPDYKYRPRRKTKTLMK
# Sox2-HMG (His6 retained) P64A, sequence (P48431 other isoform, or with tags, fused parts or gaps P64A | P64A P64A): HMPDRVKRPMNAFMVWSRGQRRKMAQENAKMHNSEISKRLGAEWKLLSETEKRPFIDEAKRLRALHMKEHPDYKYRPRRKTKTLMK
# Sox2-HMG (His6 retained) R57A, sequence (P48431 other isoform, or with tags, fused parts or gaps R57A | R57A R57A): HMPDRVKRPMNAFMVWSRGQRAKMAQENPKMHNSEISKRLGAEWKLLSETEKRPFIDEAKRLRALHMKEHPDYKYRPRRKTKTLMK
# Sox2-HMG (His6 retained) R113A, sequence (P48431 other isoform, or with tags, fused parts or gaps R113A | R113A R113A): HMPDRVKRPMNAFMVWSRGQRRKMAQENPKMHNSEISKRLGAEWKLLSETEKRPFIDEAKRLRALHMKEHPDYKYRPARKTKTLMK
# Sox2-HMG (His6 retained) K58A, sequence (P48431 other isoform, or with tags, fused parts or gaps K58A | K58A K58A): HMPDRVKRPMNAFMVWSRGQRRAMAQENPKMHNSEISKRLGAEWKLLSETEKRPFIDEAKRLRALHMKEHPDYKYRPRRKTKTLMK
# Sox2-HMG (His6 retained) M45A, sequence (P48431 other isoform, or with tags, fused parts or gaps M45A | M45A M45A): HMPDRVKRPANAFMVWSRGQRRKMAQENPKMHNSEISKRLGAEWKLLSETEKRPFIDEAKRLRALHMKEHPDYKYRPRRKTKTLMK
# Sox2-HMG (His6 retained) N46A, sequence (P48431 other isoform, or with tags, fused parts or gaps N46A | N46A N46A): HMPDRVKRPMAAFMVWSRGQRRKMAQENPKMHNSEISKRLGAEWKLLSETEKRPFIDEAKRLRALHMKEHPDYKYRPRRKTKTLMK
# Sox2-HMG (His6 retained) M66A, sequence (P48431 other isoform, or with tags, fused parts or gaps M66A | M66A M66A): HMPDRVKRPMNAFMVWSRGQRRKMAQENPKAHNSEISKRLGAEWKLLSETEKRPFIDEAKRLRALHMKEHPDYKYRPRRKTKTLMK
# Sox2-HMG (His6 retained) N68A, sequence (P48431 other isoform, or with tags, fused parts or gaps N68A | N68A N68A): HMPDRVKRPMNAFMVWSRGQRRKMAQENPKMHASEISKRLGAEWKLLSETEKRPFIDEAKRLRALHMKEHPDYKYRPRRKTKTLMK
# Sox2-HMG (His6 retained) K95A, sequence (P48431 other isoform, or with tags, fused parts or gaps K95A | K95A K95A): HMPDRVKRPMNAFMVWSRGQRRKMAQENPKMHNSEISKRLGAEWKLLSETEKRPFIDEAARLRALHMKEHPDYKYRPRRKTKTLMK
# Sox2-HMG (His6 retained) E62A, sequence (P48431 other isoform, or with tags, fused parts or gaps E62A | E62A E62A): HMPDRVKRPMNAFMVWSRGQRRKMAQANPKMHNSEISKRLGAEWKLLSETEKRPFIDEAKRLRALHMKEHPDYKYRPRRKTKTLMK
# Sox2-HMG (His6 retained) T85A, sequence (P48431 other isoform, or with tags, fused parts or gaps T85A | T85A T85A): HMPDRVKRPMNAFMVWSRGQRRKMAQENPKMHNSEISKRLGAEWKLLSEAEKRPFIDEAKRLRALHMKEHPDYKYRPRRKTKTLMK
# Sox2-HMG (His6 retained) R88A, sequence (P48431 other isoform, or with tags, fused parts or gaps R88A | R88A R88A): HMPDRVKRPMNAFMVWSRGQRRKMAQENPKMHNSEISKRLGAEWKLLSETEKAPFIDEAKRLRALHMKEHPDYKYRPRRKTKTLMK
# Sox2-HMG (His6 retained) R98A, sequence (P48431 other isoform, or with tags, fused parts or gaps R98A | R98A R98A): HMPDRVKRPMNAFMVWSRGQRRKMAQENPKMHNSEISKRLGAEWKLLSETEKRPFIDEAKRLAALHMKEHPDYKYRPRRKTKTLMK
# Sox2-HMG (His6 retained) Q61A, sequence (P48431 other isoform, or with tags, fused parts or gaps Q61A | Q61A Q61A): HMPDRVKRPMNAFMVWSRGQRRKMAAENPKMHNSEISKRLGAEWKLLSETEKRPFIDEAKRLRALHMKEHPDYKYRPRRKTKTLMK
# Sox2-HMG (His6 retained) R43A, sequence (P48431 other isoform, or with tags, fused parts or gaps R43A | R43A R43A): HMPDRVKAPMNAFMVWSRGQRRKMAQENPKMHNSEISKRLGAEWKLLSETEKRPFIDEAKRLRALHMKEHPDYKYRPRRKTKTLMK
# Sox2-HMG (His6 retained) K115A, sequence (P48431 other isoform, or with tags, fused parts or gaps K115A | K115A K115A): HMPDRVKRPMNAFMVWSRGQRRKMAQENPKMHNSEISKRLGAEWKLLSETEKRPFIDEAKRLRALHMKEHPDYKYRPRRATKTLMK
# Sox2-HMG (His6 retained) N63A, sequence (P48431 other isoform, or with tags, fused parts or gaps N63A | N63A N63A): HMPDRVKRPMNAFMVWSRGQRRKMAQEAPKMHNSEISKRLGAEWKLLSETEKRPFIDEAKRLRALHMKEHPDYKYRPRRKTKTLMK
sequence,measurement,setting,value
CGCGCCTTTGTTCCCGGGT,binding signal,[1],2.2 ± 1 Kd(mutant)/Kd(WT)
same,binding signal,[2],1.4 ± 0.4 Kd(mutant)/Kd(WT)
same,binding signal,[3],1.1 ± 0.3 Kd(mutant)/Kd(WT)
same,binding signal,[4],1.1 ± 0.5 Kd(mutant)/Kd(WT)
same,binding signal,[5],2.4 ± 0.7 Kd(mutant)/Kd(WT)
same,binding signal,[6],2.8 ± 1.8 Kd(mutant)/Kd(WT)
same,binding signal,[7],1.4 ± 0.7 Kd(mutant)/Kd(WT)
same,binding signal,[8],2.9 ± 1.4 Kd(mutant)/Kd(WT)
same,binding signal,[9],5.8 ± 1 Kd(mutant)/Kd(WT)
same,binding signal,[10],0.7 ± 0.4 Kd(mutant)/Kd(WT)
same,binding signal,[11],9.3 ± 1.4 Kd(mutant)/Kd(WT)
same,binding signal,[12],490 ± 20 Kd(mutant)/Kd(WT)
same,binding signal,[13],0.6 ± 0.3 Kd(mutant)/Kd(WT)
same,binding signal,[14],6.1 ± 2.2 Kd(mutant)/Kd(WT)
same,binding signal,[15],1.1 ± 0.5 Kd(mutant)/Kd(WT)
same,binding signal,[16],1.6 ± 1.1 Kd(mutant)/Kd(WT)
same,binding signal,[17],2 ± 1.9 Kd(mutant)/Kd(WT)
same,binding signal,[18],17 ± 2.8 Kd(mutant)/Kd(WT)
same,binding signal,[19],0.9 ± 0.2 Kd(mutant)/Kd(WT)
same,binding signal,[20],3 ± 0.8 Kd(mutant)/Kd(WT)
same,binding signal,[21],1.6 ± 0.3 Kd(mutant)/Kd(WT)
same,binding signal,[22],1.1 ± 1.1 Kd(mutant)/Kd(WT)
same,binding signal,[23],420 ± 120 Kd(mutant)/Kd(WT)
same,binding signal,[24],0.7 ± 0.4 Kd(mutant)/Kd(WT)
same,binding signal,[25],0.6 ± 0.2 Kd(mutant)/Kd(WT)
same,binding signal,[26],1.3 ± 0.7 Kd(mutant)/Kd(WT)
same,binding signal,[27],3 ± 0.6 Kd(mutant)/Kd(WT)
same,binding signal,[28],0.8 ± 0.1 Kd(mutant)/Kd(WT)
same,binding signal,[29],0.7 ± 0.2 Kd(mutant)/Kd(WT)
same,binding signal,[30],0.6 ± 0.5 Kd(mutant)/Kd(WT)
same,binding signal,[31],2.8 ± 0.3 Kd(mutant)/Kd(WT)
same,binding signal,[32],30 ± 5.4 Kd(mutant)/Kd(WT)
same,binding signal,[33],190 ± 70 Kd(mutant)/Kd(WT)
same,binding signal,[34],2.8 ± 0.9 Kd(mutant)/Kd(WT)
same,binding signal,[35],7.5 ± 3.5 Kd(mutant)/Kd(WT)
same,binding signal,[36],1.4 ± 1.3 Kd(mutant)/Kd(WT)
same,binding signal,[37],3.2 ± 0.8 Kd(mutant)/Kd(WT)
same,binding signal,[38],8.5 ± 2.2 Kd(mutant)/Kd(WT)
same,binding signal,[39],0.8 ± 0.3 Kd(mutant)/Kd(WT)
same,binding signal,[40],0.8 ± 0.5 Kd(mutant)/Kd(WT)
same,binding signal,[41],1.1 ± 0.5 Kd(mutant)/Kd(WT)
same,binding signal,[42],2.7 ± 1.2 Kd(mutant)/Kd(WT)
same,binding signal,[43],15 ± 8.4 Kd(mutant)/Kd(WT)
same,binding signal,[44],8.5 ± 1 Kd(mutant)/Kd(WT)
same,binding signal,[45],1.9 ± 0.2 Kd(mutant)/Kd(WT)
same,binding signal,[46],2.6 ± 0.1 Kd(mutant)/Kd(WT)
same,binding signal,[47],1.8 ± 0.9 Kd(mutant)/Kd(WT)
same,binding signal,[48],1.7 ± 1.9 Kd(mutant)/Kd(WT)
